The values below come from PubChem BioAssay.

Assay [1] in a line: antimalarial activity against Dd2 strain (AID 2302;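 active means growth inhibition above 50% at the single 2 µM test dose, taken to imply half-maximal potency below 2 µM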;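 further: 0% = DMSO untreated growth and 100% = chloroquine plus artemisinin killed control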). The note with it: P. falciparum Dd2 in RBCs, LDH growth readout, 72 h; at 2 µM; hits give high values.
The nature of assay [2]: human hepatoma cell viability loss – ATP luminescence, cytotoxicity control for P. falciparum antimalarial project, primary screen (AID 2303;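 active means inhibition above 50%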;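 further: 0% = DMSO wells and 100% = digitonin-killed cells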). The note with it: HepG2 viability, 24-48 h, at 10 µM, hits give high values.
In assay [3] the target is L-lactate dehydrogenase (Plasmodium falciparum (isolate CDC / Honduras)) (UniProt Q27743). Nature of the assay: PfLDH activity inhibition – cell lysate, 3D7 strain, counter-screen for P. falciparum growth inhibition project (AID 2304).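 Further: 0% = vehicle and 100% = reference inhibitor.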 The note with it: P. falciparum 3D7 crude extract, LDH APAD/NBT absorbance; at 2 µM; hits give high values.
Chain of L-lactate dehydrogenase (Plasmodium falciparum (isolate CDC / Honduras)) (Q27743 whole entry, looked up): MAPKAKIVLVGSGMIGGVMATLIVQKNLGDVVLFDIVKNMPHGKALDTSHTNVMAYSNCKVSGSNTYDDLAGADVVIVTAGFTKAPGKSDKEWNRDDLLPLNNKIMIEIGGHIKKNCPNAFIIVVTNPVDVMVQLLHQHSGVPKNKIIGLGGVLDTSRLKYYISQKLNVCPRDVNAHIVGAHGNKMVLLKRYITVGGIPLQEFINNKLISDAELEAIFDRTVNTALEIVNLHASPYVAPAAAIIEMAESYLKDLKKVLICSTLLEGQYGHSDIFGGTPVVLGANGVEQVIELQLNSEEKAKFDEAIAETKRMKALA
A short description of assay [4]: inhibition of 3D7 malaria parasite growth – strain 3D7 (AID 2306).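 Further: 0% = DMSO wells and 100% = chloroquine plus artemisinin control wells.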 The note with it: P. falciparum 3D7 erythrocytic growth, LDH absorbance, 72 h; at 2 µM; hits give high values.
The target in assay [5] is Calcium-dependent protein kinase 1 (Plasmodium falciparum (isolate 3D7)) (UniProt P62344). The experiment in a line: PfCDPK1 kinase inhibitors, biochemical, TCAMS library (AID 1159585; cut-off not given, nearly all actives have IC50 up to about 0.98 µM;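 further: inhibitors leave more ATP so luminescence rises with inhibition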). The note with it: recombinant PfCDPK1, Kinase-Glo ATP depletion luminescence. For orientation: Kinase-Glo reads ATP consumption through a luciferase reaction.
Chain of Calcium-dependent protein kinase 1 (Plasmodium falciparum (isolate 3D7)) (P62344 whole entry, looked up): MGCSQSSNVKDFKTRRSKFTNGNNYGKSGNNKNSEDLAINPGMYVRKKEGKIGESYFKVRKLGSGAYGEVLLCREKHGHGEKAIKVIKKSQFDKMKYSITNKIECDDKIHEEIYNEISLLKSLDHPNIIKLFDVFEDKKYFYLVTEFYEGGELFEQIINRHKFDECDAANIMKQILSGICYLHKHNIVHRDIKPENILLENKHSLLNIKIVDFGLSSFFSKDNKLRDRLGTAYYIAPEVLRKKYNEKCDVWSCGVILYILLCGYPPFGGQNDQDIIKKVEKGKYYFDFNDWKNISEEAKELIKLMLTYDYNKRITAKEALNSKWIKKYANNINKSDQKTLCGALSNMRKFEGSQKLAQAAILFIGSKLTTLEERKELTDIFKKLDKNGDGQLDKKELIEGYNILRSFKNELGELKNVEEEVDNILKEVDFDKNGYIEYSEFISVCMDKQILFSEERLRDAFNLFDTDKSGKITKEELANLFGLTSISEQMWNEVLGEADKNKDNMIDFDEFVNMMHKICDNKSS
Assay [6] has as its target Plasmodium falciparum protein kinase 6 (PK6, PF3D7_1337100) (UniProt Q8IDW1). Nature of the assay: PfPK6 kinase inhibitors, biochemical, TCAMS library (AID 1159586). The note with it: recombinant PfPK6, Kinase-Glo ATP depletion luminescence.
Assay [7] concerns the target Protein kinase 7 (PK7), Plasmodium falciparum 3D7 (PF3D7_0213400) (UniProt Q7YTF7). Nature of the assay: inhibition of Plasmodium PK7 catalytic activity – biochemical, TCAMS antimalarial set, Kinase-Glo luminescence (AID 1159587). The note with it: recombinant PfPK7, Kinase-Glo ATP depletion luminescence.
Assay [8] addresses Calcium-dependent protein kinase 4 (Plasmodium falciparum (isolate 3D7)) (UniProt Q8IBS5). The experiment in a line: PfCDPK4 kinase inhibitors, biochemical, TCAMS library (AID 1159588; cut-off not given, nearly all actives have IC50 up to about 0.91 µM). The note with it: recombinant PfCDPK4, Kinase-Glo ATP depletion luminescence.

A number with no mark means an inactive call. For part of these data: Measured potencies and affinities stand elsewhere. Activity calls are given as the source filed them. Unless noted, how the calls were made is not given here.

Chain of Protein kinase 7 (PK7), Plasmodium falciparum 3D7 (PF3D7_0213400) (Q7YTF7 1-343): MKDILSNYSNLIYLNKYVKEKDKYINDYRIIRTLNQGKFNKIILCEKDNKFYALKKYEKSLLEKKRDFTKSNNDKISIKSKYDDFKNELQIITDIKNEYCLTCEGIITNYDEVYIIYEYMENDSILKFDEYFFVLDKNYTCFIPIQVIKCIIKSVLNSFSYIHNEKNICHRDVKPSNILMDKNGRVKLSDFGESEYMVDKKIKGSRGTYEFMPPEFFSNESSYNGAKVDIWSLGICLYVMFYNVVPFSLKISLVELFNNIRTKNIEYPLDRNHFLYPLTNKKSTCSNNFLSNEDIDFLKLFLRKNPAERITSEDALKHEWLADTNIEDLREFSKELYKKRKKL
Chain of Calcium-dependent protein kinase 4 (Plasmodium falciparum (isolate 3D7)) (Q8IBS5 whole entry, looked up): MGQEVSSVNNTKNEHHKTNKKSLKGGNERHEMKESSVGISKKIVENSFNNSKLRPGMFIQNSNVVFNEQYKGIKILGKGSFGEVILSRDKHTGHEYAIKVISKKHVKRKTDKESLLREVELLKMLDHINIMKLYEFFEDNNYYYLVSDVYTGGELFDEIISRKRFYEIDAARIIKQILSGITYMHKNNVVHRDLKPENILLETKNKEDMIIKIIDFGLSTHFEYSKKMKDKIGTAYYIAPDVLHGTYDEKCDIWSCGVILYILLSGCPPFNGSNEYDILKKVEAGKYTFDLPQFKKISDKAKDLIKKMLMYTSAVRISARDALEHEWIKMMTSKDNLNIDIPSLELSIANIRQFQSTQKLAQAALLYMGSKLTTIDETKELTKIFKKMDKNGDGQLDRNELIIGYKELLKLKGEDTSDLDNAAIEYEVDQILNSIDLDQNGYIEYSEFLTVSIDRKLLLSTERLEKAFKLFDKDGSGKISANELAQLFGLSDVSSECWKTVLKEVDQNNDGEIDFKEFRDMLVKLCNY
Chain of Plasmodium falciparum protein kinase 6 (PK6, PF3D7_1337100) (Q8IDW1 1-305): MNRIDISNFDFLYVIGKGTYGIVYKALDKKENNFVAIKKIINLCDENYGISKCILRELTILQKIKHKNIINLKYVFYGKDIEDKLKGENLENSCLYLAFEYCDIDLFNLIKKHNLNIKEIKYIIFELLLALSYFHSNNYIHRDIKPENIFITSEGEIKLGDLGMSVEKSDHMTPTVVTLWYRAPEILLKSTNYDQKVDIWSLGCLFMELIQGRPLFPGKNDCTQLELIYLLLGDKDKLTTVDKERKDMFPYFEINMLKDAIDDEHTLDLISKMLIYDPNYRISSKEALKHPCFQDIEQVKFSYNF

As usually defined, the inhibition is the change of the read-out against control, counted positive when it falls. On to `O=C(Nc1ccc([N+](=O)[O-])cc1Br)c1cc2ccccc2nc1Cl`, for which the growth inhibition in assay [1] was 68% (active); in assay [4], 97% (active). The inhibition in assay [2] was -4%; in assay [3] it was 2%. Moreover, the result in assay [5], in assay [6], in assay [7] and in assay [8] was inactive.

Consider `CC[C@H](C)CNC(=O)c1cncc(-c2ccc(CNC3CCCC3)cc2)c1`, for which the growth inhibition in assay [1] is 5%; in assay [4] it was 97% (active). Moreover, the inhibition was -25% in assay [2] and 0% in assay [3]. The outcome in assay [5], in assay [6], in assay [7] and in assay [8] was inactive.

For `Oc1ccc2ccccc2c1CNC1CCCCCC1`, the results for the growth inhibition in assay [1] and in assay [4] were 33% and 83% (active), respectively. Besides, the inhibition in assay [2] is 9%; in assay [3], 5%. The outcome in assay [5], in assay [6], in assay [7] and in assay [8] was inactive.

With `CN(C)Cc1c(O)ccc2[nH]c(-c3ccc(F)cc3F)nc12`, the growth inhibition was 17% in assay [1] and 99% (active) in assay [4]. The inhibition was 4% in assay [2] and -2% in assay [3]. Also, the outcome in assay [5], in assay [6], in assay [7] and in assay [8] was inactive.

Turning to `Cc1cc(NN=Cc2ccccc2)c2cc(F)ccc2n1`, the results for the growth inhibition in assay [1] and in assay [4] were 94% (active) and 101% (active), respectively. Moreover, the values for the inhibition in assay [2] and in assay [3] were 11% and -1%, respectively. Further, the result in assay [5], in assay [6], in assay [7] and in assay [8] was inactive.

In the case of `FC(F)(F)c1ccc2nc(-c3ccc(-c4cccc(CNCc5ccccc5)c4)cc3)[nH]c2c1`, the growth inhibition in assay [1] was 43%; in assay [4], 100% (active). For the same molecule, the inhibition in assay [2] was -2%; in assay [3], -5%. Moreover, the result in assay [5], in assay [6], in assay [7] and in assay [8] was inactive.

For `O=C(NC1CCN(Cc2cccc(C(F)(F)F)c2)CC1)c1ccc(-c2cccc(Cl)c2)s1`, the growth inhibition in assay [1] was 33%; in assay [4] it was 89% (active). Also, the inhibition in assay [2] is 26%; in assay [3], -1%. In addition, the result in assay [5], in assay [6], in assay [7] and in assay [8] was inactive.

Take `C=CC[C@H](NC(=O)c1ccc(NS(=O)(=O)c2ccc3nc(N)[nH]c(=O)c3c2)cc1)C(=O)OCCCC`: the results for the growth inhibition in assay [1] and in assay [4] were 2% and 97% (active), respectively. For the same molecule, the inhibition in assay [2] was 61% (active); in assay [3], 1%. In addition, the result in assay [5], in assay [6], in assay [7] and in assay [8] was inactive.

On to `Cc1nc2ccccc2c(=O)n1N=Cc1ccccc1[N+](=O)[O-]`, for which the growth inhibition in assay [1] was 26%; in assay [4], 94% (active). Also, the inhibition is -8% in assay [2] and 3% in assay [3]. Further, the result in assay [5], in assay [6], in assay [7] and in assay [8] was inactive.

For `CCC(=O)N[C@@H]1CN[C@@H](C#Cc2cc3c(Nc4ccc(OCc5cccc(F)c5)c(Cl)c4)ncnc3s2)C1`, the growth inhibition in assay [1] was -5%; in assay [4], 82% (active). The inhibition in assay [2] is 46%; in assay [3], -3%. Also, the outcome in assay [5], in assay [6], in assay [7] and in assay [8] was inactive.

As for `FC(F)(F)c1ccc2nccc(NN=Cc3cccnc3)c2c1`, the values for the growth inhibition in assay [1] and in assay [4] were 40% and 101% (active), respectively. The inhibition was -9% in assay [2] and -8% in assay [3]. The result in assay [5], in assay [6], in assay [7] and in assay [8] was inactive.

On to `CN1C(C)(C)CC(NC(=O)c2ccc(-c3cc4cc(Cl)c(Cl)cc4[nH]3)o2)CC1(C)C`, for which the growth inhibition in assay [1] was 43%; in assay [4] it was 101% (active). The inhibition in assay [2] is 21%; in assay [3] it was -4%. The result in assay [5], in assay [6], in assay [7] and in assay [8] was inactive.

Consider `NC(N)=Nc1cccc(NC(=O)Nc2cccc(N=C(N)N)c2)c1`, for which the results for the growth inhibition in assay [1] and in assay [4] were 71% (active) and 87% (active), respectively. Also, the inhibition in assay [2] was -7%; in assay [3], 7%. Further, the outcome in assay [5], in assay [6], in assay [7] and in assay [8] was inactive.

Regarding `COc1ccc(-c2cccc(NC(=O)c3cccc(C#N)c3)c2)cc1CN1CCC(O)CC1`, the growth inhibition in assay [1] was 13%; in assay [4], 97% (active). For the same molecule, the inhibition in assay [2] was 30%; in assay [3], -3%. Moreover, the result in assay [5], in assay [6], in assay [7] and in assay [8] was inactive.

As to `O=S(=O)(NCCN1CCCC1)c1ccc(-c2ccc(CNC3Cc4ccccc4C3)cc2)cc1`, the growth inhibition in assay [1] is 91% (active); in assay [4], 99% (active). Moreover, the values for the inhibition in assay [2] and in assay [3] were 61% (active) and 5%, respectively. In addition, the outcome in assay [5], in assay [6], in assay [7] and in assay [8] was inactive.

Consider `CC(C)c1ccc(NC(=O)NC2CCN(CCCCCNC(=O)/C=C/c3ccc(Cl)c(Cl)c3)CC2)cc1`, for which the growth inhibition is 19% in assay [1] and 100% (active) in assay [4]. For the same molecule, the inhibition was -5% in assay [2] and -2% in assay [3]. The result in assay [5], in assay [6], in assay [7] and in assay [8] was inactive.

With `Nc1ncnc2cc(-c3cccc(NC(=O)Nc4ccccc4)c3)sc12`, the growth inhibition in assay [1] was 33%; in assay [4], 94% (active). Further, the values for the inhibition in assay [2] and in assay [3] were 4% and 9%, respectively. For the same molecule, the outcome in assay [5], in assay [6], in assay [7] and in assay [8] was inactive.

For the molecule `O=C(N[C@H]1CCN(Cc2ccc(OCCN3CCCC3)c3ccccc23)C1)c1ccc(Cl)c(Cl)c1`, the growth inhibition is 51% (active) in assay [1] and 100% (active) in assay [4]. In addition, the figures for the inhibition in assay [2] and in assay [3] were 90% (active) and -1%, respectively. The result in assay [5], in assay [6], in assay [7] and in assay [8] was inactive.
